# Source: PubChem BioAssay (NCATS)
# Records with an inconclusive call do not appear. Entries that show only a call come without a potency. A number with no mark means an inactive call. The source made the active and inactive calls. Unless noted, the call rests on the fitted dose curve; in most records, active means well fitted curve in the direction sought with a large enough effect; inconclusive means small, poorly fitted or top-dose-only effect, or another doubt; inactive means no such curve, though single readings can be large; an effect the other way counts as inactive or inconclusive.
# Assays:
# [1] = P-glycoprotein substrates identified in KB-8-5-11 adenocarcinoma cell line, qHTS therapeutic library screen (AID 1346987); further: nearly all actives have a fitted effect of over 65% in size; further: potency means the concentration at half of the fitted maximal effect; on activity change, negative = cytotoxicity: series mostly up to about 44 µM
# Outline: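 KB-8-5-11: colchicine-selected sub-line of KB-3-1 over-expressing P-gp; assay medium lacked colchicine. 72 h drug exposure at 37 degree C, CellTiter-Glo.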
# [2] = qHTS assay for small molecule agonists of the antioxidant response element (ARE) signaling pathway measured by Nrf2-dependant transcriptional activity (AID 720636; active means well fitted curve in the direction sought with a large enough effect in the repeat runs; an effect the other way counts as inactive or inconclusive)
# Outline: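 Quantitative HTS format in HepG2 cells stably expressing an ARE-luciferase reporter; 16 hr compound treatment at 37 C, luciferase signal detected with ONE-Glo.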
# [3] = qHTS assay for small molecule antagonists of the retinoid-related orphan receptor gamma (ROR-gamma) signaling pathway - cell viability counter screen (AID 720652; active means well fitted curve in the direction sought with a large enough effect in the repeat runs; an effect the other way counts as inactive or inconclusive;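 further: CHO reporter cells with doxycycline-induced ROR-gamma expression; series mostly up to about 92 µM; compound exposure lasted 16 hr before ATP read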)
# Outline: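 Counter screen in CHO cells carrying TET-inducible ROR-gamma and an ROR response element-luciferase reporter; cells plated 5 hr, compound pinned, doxycycline added, then 16 hr at 37 C. Viability read as intracellular ATP by CellTiter-Glo luminescence.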
# [4] = qHTS Assay for Identifying Gametocytocidal Compounds (AID 743244); further: potency means the concentration at half of the fitted maximal effect;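 on max response: actives lower the fluorescent signal which means gametocytes are killed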; conditions: P. falciparum 3D7 stage III-V gametocytes, alamarBlue, 72 h; max response: stronger effect = lower value
# Outline: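 Using 20,000 stage III–V 3D7 gametocytes per well, compounds were incubated 72 h under 37 °C/5% CO2. Viability was then assessed by 24 h alamarBlue reduction, measured fluorometrically at 525/598 nm.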
compound,measurement,setting,value
CCOCCn1nc(CC)c2nc(N3CCC(C(=O)O)CC3)nc(Nc3cc(C)ccn3)c21,Potency,[1],inactive
Cc1nc2ccc(Oc3ccc(F)cc3)cc2c(=O)n1C[C@H]1CCCN(C(C)C)C1,Potency,[1],inactive
CC1(C)CC[C@]2(C(=O)O)CC[C@]3(C)C(=CCC4[C@@]5(C)CC[C@H](O[C@@H]6O[C@H](CO)[C@@H](O)[C@H](O)[C@H]6O[C@@H]6O[C@H](CO)[C@@H](O)[C@H](O)[C@H]6O)[C@@](C)(CO)C5CC[C@]43C)[C@@H]2C1 (some centres undefined),Potency,[1],inactive
COc1ccc(-c2c(-c3cc(C(=O)O)ccn3)ncn2C)cc1,Potency,[1],inactive
C[C@H](C(=O)NC1CCCC1)N(C(=O)Cn1nnc(-c2ccc3c(c2)OCO3)n1)C1CCCCC1,Potency,[1],inactive
O=C1CCC(c2ccccc2)(C2CCN(Cc3ccc(I)cc3)CC2)C(=O)N1 (centres undefined),Potency,[1],inactive
CC1=CC(=O)CC(C)(CO)C1(O)/C=C/C(C)O[C@@H]1O[C@H](CO)[C@@H](O)[C@H](O)[C@H]1O (some centres undefined),Potency,[1],inactive
C1CCC[C@H]2CCCN3CC[C@@H](CCCCCC[C@@H]4CCCN5CC[C@@H](CC1)O[C@@H]45)O[C@@H]23,outcome,[1],inactive [at 0.0709 µM]
COC(=O)C1=COC(O[C@@H]2O[C@H](CO)[C@@H](O)[C@H](O)[C@H]2O)[C@H]2[C@@H]1[C@H](OC(=O)CCc1ccc(O)cc1)C[C@]2(C)O (some centres undefined),Potency,[1],inactive
C[C@@H]1O[C@@H](O[C@H]2[C@H](O)[C@@H](O[C@@H]3O[C@H](CO)[C@@H](O)[C@H](O[C@@H]4O[C@H](CO)[C@@H](O)[C@H](O)[C@H]4O)[C@H]3O)[C@H](O[C@H]3CC[C@@]4(C)C(=CC[C@@H]5C4CC[C@@]4(C)C5C[C@@H]5OC6(CC[C@@](C)(CO[C@@H]7O[C@H](CO)[C@@H](O)[C@H](O)[C@H]7O)O6)[C@@H](C)[C@@H]54)C3)O[C@@H]2CO)[C@H](O)[C@H](O)[C@H]1O (some centres undefined),"activity change, negative = cytotoxicity",[1],3.17% [at 9.29 µM]
O=C(O)CC(=O)OC[C@H]1O[C@@H](Oc2ccc3c(c2)OC[C@H]2c4cc5c(cc4O[C@@H]32)OCO5)[C@H](O)[C@@H](O)[C@@H]1O,Potency,[1],inactive
COC(=O)C1(C)CCC2(C(=O)O)CCC3(C)C(=CCC4C5(C)CC(O)C(OC6OCC(O)C(O)C6O)C(C)(CO)C5CCC43C)C2C1 (centres undefined),Potency,[1],inactive
CCCNc1ccc2ncc(-c3ccc4[nH]ncc4c3)n2n1,Potency,[1],3.66 µM (active)
CC(=O)O[C@H]1CC[C@H](C)[C@@]2(C)[C@H](OC(C)=O)c3c(C)coc3C(=O)[C@H]12,Potency,[1],inactive
CC1=C(C(=O)O)/C(=C/CO[C@@H]2O[C@H](COC(=O)/C=C/c3ccc(O)cc3)[C@@H](O)[C@H](O)[C@H]2O)C(O)C1 (some centres undefined),Potency,[1],inactive
c1cc(OCCCN2CCCCC2)ccc1CN1CCCCC1,Potency,[1],inactive
COc1ccc([C@H]2CNC(=O)C2)cc1OC1CCCC1,Potency,[1],inactive
CC1=C2C3OC(=O)C(C)C3(O)CCC2(C)CCC1O (centres undefined),Potency,[1],inactive
CCC1=CC2CN(C1)Cc1c([nH]c3ccccc13)[C@@](C(=O)OC)(c1cc3c(cc1OC)N(C)[C@H]1[C@@](O)(C(=O)OC)[C@H](OC(C)=O)[C@]4(CC)C=CCN5CC[C@]31[C@@H]54)C2 (some centres undefined),Potency,[1],7.09 µM (active)
COC(=O)C1=CO[C@@H](O)C2C(CO)=CCC12 (some centres undefined),Potency,[1],inactive
CC(C)C(N)C(=O)OCCOCn1cnc2c(=O)[nH]c(N)nc21 (centres undefined),Potency,[1],inactive
CCC(=O)O[C@H]1C(C)(C)[C@H]([C@@H](O)C(=O)OC)[C@]2(C)C(=O)[C@@]1(O)[C@H]1O[C@]13C1CC(=O)O[C@@H](c4ccoc4)[C@]1(C)CCC32 (some centres undefined),Potency,[1],inactive
COC1/C=C/C(C)(O)C(SCC(N)C(=O)O)CC(=O)OC(C)C(C)CC/C=C/1C (centres undefined),Potency,[1],inactive
CC(=O)O[C@@H]1CC(C)=C2[C@H]1[C@H](C)CC[C@H]2/C=C(\C)C(=O)O,outcome,[2],inactive
same,outcome,[3],inactive
CC(=O)O[C@H]1C(=O)[C@@]2(C)[C@H]([C@H](OC(=O)c3ccccc3)[C@]3(O)C[C@H](OC(=O)[C@H](O)[C@@H](NC(=O)c4ccccc4)c4ccccc4)C(C)=C1C3(C)C)[C@]1(OC(C)=O)CO[C@@H]1C[C@@H]2O,outcome,[2],inactive
same,max response,[4],-7.34%
Cc1ccc(N)cc1O,outcome,[3],inactive
same,Potency,[4],31.6 µM (active)
